# Experimental data taken from paper PMC7862700, “An all-to-all approach to the identification of sequence-specific readers for epigenetic DNA modifications on cytosine”.
# What was measured:
# Assay in all cases: DAPPL (digital affinity profiling via proximity ligation, sequencing); 10 mM Tris-HCl pH 7.5, 50 mM NaCl, 1 mM DTT, 4% glycerol, room temperature, 30 min; GST-TFs on glutathione beads, 16-mer random dsDNA library, 0.1% formaldehyde crosslink after washing; high values mean tight binding
# FEV = target: T1, FEV (Homo sapiens, UniProt Q99581 1-238); settings: protein: recombinant; tags: N-terminal GST; dsDNA, one strand shown
# T1 sequence: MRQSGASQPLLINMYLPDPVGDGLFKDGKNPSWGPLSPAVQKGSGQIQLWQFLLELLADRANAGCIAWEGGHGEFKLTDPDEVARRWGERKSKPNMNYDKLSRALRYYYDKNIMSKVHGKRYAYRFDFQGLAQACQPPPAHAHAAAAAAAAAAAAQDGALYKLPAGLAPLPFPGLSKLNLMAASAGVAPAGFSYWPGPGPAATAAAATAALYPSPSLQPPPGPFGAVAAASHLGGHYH
# Method in brief: (§1)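 A tag-only sample was pooled with DNA-barcoded human transcription factors that had been expressed in yeast as GST fusions and captured on glutathione beads. The pools were incubated for 30 min at room temperature with 200 nmole of a random double-stranded 16-mer DNA library in Tris/NaCl/DTT/glycerol buffer, then washed, crosslinked with 0.1% formaldehyde, proximity-ligated (BsaI/T4 ligase, 1 h, 37 °C), PCR-amplified and sequenced on an Illumina NextSeq500. Binding signal is each hexamer's read frequency for a factor divided by its frequency for the tag-only sample.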
# ETV5 = ETV5 (Homo sapiens, UniProt P41161 1-510); settings: protein: recombinant; tags: N-terminal GST; dsDNA, one strand shown
# Method in brief: as §1
# HSF1 = HSF1 (Homo sapiens, UniProt Q00613 1-529); settings: protein: recombinant; tags: N-terminal GST; chain copies: 3; dsDNA, one strand shown
# Method in brief: as §1
# SPIC = target: T2, SPIC (Homo sapiens, UniProt Q8N5J4 1-248); settings: protein: recombinant; tags: N-terminal GST; dsDNA, one strand shown
# T2 sequence: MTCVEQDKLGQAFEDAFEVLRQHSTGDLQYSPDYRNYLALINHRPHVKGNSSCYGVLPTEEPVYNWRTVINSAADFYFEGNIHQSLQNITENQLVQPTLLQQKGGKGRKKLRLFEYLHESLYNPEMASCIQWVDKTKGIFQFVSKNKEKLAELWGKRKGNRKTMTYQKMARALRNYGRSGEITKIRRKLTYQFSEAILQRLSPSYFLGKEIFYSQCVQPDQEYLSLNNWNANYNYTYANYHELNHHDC
# Method in brief: as §1
# ELF4 = ELF4 (Homo sapiens, UniProt Q99607 1-663); settings: protein: recombinant; tags: N-terminal GST; dsDNA, one strand shown
# Method in brief: as §1
# ELK4 = target: T3, ELK4 (Homo sapiens, UniProt P28324-2 1-405); settings: protein: recombinant; tags: N-terminal GST; dsDNA, one strand shown
# T3 sequence: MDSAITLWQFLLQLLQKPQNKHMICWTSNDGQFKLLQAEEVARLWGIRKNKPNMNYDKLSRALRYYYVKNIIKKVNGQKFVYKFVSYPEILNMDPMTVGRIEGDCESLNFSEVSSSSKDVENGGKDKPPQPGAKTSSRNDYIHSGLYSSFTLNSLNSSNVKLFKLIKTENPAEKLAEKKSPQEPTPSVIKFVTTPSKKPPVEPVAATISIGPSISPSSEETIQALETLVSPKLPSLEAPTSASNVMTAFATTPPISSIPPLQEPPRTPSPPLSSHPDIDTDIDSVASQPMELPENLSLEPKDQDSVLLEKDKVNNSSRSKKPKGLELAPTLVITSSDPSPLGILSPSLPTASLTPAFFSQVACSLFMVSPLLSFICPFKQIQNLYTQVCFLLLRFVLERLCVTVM
# Method in brief: as §1
# ETV2 = target: T4, ETV2 (Homo sapiens, UniProt O00321 1-342); settings: protein: recombinant; tags: N-terminal GST; dsDNA, one strand shown
# T4 sequence: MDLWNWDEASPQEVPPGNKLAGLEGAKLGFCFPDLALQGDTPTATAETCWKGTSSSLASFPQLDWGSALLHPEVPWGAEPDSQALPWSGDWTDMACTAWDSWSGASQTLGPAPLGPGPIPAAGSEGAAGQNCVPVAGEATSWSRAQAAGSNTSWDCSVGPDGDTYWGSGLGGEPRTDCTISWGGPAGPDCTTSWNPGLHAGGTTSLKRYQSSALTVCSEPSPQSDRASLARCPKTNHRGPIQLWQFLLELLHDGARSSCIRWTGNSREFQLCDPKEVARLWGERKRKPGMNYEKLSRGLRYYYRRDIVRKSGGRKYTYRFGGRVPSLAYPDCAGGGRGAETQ
# Method in brief: as §1
# ELF3 = target: T5, ELF3 (Homo sapiens, UniProt P78545 1-371); settings: protein: recombinant; tags: N-terminal GST; dsDNA, one strand shown
# T5 sequence: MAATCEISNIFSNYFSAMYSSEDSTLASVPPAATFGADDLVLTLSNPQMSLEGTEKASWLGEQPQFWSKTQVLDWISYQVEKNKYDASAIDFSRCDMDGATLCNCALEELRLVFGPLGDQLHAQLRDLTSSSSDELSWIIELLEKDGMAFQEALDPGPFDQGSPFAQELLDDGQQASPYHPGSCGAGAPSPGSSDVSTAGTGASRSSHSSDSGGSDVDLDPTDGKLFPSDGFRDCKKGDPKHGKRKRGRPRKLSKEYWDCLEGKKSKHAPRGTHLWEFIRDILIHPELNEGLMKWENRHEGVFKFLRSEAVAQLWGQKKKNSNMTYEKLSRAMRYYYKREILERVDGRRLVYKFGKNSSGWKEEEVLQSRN
# Method in brief: as §1
# CRX = CRX (Homo sapiens, UniProt O43186 1-299); settings: protein: recombinant; tags: N-terminal GST; dsDNA, one strand shown
# Method in brief: as §1
# ETV1 = ETV1 (Homo sapiens, UniProt P50549 1-477); settings: protein: recombinant; tags: N-terminal GST; dsDNA, one strand shown
# Method in brief: as §1
# ERF = target: T6, ERF (Homo sapiens, UniProt P50548 1-548); settings: protein: recombinant; tags: N-terminal GST; dsDNA, one strand shown
# T6 sequence: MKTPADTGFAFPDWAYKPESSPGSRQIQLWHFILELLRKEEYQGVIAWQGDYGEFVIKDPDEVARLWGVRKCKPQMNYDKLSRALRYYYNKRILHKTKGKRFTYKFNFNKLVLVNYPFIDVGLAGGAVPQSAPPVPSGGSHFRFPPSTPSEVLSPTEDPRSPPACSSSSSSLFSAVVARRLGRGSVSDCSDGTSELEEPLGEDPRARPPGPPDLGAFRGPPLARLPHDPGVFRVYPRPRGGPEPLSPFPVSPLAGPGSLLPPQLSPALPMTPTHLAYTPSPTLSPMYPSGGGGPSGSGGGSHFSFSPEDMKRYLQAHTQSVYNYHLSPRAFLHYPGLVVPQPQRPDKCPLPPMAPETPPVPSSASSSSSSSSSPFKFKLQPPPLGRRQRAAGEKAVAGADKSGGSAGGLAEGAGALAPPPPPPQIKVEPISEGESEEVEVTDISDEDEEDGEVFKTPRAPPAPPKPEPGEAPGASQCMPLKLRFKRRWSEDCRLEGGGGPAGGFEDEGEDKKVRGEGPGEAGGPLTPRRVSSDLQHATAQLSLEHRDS
# Method in brief: as §1
# ETV3L = target: T7, ETV3L (Homo sapiens, UniProt Q6ZN32 1-361); settings: protein: recombinant; tags: N-terminal GST; dsDNA, one strand shown
# T7 sequence: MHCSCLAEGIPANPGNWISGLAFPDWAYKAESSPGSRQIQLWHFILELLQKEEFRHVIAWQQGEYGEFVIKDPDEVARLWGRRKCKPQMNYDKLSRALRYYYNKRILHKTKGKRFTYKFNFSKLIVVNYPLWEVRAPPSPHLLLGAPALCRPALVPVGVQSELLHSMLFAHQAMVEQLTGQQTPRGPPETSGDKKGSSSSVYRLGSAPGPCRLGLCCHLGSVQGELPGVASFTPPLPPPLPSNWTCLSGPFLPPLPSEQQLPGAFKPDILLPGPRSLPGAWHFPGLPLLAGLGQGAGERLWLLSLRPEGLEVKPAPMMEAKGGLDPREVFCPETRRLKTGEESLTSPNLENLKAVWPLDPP
# Method in brief: as §1
# ETS2 = target: T8, ETS2 (Homo sapiens, UniProt P15036 1-469); settings: protein: recombinant; tags: N-terminal GST; dsDNA, one strand shown
# T8 sequence: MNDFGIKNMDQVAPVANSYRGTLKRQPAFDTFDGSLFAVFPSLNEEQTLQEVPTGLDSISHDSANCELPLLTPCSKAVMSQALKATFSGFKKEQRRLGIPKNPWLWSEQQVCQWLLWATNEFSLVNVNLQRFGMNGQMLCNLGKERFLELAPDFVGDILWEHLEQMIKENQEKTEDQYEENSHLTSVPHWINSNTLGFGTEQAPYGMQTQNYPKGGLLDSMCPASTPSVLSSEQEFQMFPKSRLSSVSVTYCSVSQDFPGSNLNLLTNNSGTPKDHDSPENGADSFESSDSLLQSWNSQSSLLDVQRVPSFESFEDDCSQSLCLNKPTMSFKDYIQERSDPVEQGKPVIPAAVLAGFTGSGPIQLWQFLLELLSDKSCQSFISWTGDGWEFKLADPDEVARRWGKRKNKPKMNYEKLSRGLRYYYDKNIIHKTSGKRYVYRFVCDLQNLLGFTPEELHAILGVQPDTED
# Method in brief: as §1
# SPDEF = target: T9, SPDEF (Homo sapiens, UniProt O95238 1-335); settings: protein: recombinant; tags: N-terminal GST; dsDNA, one strand shown
# T9 sequence: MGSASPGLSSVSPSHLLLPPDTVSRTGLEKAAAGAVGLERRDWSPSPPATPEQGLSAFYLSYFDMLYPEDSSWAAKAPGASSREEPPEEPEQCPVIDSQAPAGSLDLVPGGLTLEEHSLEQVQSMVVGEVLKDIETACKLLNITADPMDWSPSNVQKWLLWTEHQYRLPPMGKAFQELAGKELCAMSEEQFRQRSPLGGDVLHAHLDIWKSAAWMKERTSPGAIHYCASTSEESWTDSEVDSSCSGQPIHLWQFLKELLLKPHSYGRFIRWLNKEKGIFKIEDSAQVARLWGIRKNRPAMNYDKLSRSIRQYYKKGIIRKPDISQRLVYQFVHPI
# Method in brief: as §1
# ETV7 = target: T10, ETV7 (Homo sapiens, UniProt Q9Y603 1-341); settings: protein: recombinant; tags: N-terminal GST; dsDNA, one strand shown
# T10 sequence: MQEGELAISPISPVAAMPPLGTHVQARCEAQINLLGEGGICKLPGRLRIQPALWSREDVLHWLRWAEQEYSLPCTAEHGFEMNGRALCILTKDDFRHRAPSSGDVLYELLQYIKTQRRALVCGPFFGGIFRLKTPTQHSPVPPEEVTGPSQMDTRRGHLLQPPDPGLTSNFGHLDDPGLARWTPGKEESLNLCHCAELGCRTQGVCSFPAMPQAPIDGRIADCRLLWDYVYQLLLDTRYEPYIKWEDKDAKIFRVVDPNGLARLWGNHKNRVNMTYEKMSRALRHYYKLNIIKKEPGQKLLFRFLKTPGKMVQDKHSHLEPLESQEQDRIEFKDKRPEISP
# Method in brief: as §1
# ELF5 = target: T11, ELF5 (Homo sapiens, UniProt Q9UKW6-2 1-255); settings: protein: recombinant; tags: N-terminal GST; dsDNA, one strand shown
# T11 sequence: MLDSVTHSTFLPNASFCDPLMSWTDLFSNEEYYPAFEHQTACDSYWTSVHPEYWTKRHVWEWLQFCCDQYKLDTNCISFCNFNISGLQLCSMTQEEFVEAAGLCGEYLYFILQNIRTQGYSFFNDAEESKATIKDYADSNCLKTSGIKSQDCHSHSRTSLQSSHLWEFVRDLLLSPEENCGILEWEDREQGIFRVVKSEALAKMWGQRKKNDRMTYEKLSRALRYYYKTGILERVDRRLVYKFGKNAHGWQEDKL
# Method in brief: as §1
# ETV3 = target: T12, ETV3 (Homo sapiens, UniProt P41162-2 1-143); settings: protein: recombinant; tags: N-terminal GST; dsDNA, one strand shown
# T12 sequence: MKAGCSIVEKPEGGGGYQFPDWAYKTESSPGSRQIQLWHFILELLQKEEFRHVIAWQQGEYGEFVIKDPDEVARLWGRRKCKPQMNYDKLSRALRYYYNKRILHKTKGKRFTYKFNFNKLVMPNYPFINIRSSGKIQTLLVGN
# Method in brief: as §1
# ETV6 = ETV6 (Homo sapiens, UniProt P41212 1-452); settings: protein: recombinant; tags: N-terminal GST; dsDNA, one strand shown
# Method in brief: as §1
# Chain of ETV6 (P41212 whole entry): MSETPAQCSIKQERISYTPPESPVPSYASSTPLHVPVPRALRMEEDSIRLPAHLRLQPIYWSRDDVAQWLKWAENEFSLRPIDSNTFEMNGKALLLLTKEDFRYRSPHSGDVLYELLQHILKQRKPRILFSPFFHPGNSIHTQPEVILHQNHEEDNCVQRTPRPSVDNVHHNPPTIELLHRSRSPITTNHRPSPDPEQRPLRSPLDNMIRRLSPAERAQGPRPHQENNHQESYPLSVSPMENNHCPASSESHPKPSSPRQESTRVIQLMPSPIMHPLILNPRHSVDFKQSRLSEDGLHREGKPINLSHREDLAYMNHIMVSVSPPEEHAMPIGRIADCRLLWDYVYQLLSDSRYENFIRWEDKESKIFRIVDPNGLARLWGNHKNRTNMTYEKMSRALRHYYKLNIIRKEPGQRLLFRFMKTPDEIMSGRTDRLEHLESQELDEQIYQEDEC
# Chain of ELF4 (Q99607 whole entry): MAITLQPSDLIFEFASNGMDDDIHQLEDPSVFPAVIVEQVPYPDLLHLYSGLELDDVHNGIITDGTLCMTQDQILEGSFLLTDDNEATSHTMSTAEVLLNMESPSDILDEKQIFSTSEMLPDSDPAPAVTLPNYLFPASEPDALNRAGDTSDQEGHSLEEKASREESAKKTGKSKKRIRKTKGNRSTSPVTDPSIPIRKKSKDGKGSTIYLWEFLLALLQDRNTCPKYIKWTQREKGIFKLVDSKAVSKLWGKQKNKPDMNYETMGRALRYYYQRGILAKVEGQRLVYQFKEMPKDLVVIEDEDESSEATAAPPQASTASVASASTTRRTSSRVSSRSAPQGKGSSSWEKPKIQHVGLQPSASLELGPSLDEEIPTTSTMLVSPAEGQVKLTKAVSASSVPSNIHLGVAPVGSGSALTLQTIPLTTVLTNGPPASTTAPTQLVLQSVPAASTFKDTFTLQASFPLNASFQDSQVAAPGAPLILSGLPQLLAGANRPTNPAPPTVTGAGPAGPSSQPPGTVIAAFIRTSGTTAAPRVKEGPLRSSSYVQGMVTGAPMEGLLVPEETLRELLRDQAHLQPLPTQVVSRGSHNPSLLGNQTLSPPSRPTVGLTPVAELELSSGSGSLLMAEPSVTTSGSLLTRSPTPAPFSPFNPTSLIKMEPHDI
# Chain of ETV1 (P50549 whole entry): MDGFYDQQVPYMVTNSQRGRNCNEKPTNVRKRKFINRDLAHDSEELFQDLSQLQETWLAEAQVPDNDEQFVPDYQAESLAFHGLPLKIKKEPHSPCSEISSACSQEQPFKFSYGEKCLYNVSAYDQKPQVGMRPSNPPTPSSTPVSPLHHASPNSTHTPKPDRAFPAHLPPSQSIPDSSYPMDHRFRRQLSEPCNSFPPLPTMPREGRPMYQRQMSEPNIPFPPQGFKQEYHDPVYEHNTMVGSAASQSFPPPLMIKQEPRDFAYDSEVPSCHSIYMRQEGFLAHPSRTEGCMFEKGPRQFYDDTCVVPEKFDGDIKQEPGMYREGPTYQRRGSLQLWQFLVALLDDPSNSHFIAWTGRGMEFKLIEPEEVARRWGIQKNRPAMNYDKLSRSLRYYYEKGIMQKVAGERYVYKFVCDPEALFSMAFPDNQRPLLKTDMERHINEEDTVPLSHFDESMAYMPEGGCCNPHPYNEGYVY
# Chain of HSF1 (Q00613 whole entry): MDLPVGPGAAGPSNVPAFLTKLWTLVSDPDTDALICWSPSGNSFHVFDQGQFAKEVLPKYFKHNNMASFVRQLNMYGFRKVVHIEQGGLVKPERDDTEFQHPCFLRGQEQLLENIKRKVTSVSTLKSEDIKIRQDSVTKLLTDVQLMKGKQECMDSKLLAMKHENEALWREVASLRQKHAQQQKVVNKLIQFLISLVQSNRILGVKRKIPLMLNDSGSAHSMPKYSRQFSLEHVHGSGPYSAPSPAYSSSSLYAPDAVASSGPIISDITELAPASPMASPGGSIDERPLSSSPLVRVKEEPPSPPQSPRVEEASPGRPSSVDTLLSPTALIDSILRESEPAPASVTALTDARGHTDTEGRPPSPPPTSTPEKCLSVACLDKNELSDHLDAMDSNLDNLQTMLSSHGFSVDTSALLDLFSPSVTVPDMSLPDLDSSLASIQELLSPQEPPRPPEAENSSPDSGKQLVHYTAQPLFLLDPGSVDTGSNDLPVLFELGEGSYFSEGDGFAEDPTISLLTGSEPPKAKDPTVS
# Chain of ETV5 (P41161 whole entry): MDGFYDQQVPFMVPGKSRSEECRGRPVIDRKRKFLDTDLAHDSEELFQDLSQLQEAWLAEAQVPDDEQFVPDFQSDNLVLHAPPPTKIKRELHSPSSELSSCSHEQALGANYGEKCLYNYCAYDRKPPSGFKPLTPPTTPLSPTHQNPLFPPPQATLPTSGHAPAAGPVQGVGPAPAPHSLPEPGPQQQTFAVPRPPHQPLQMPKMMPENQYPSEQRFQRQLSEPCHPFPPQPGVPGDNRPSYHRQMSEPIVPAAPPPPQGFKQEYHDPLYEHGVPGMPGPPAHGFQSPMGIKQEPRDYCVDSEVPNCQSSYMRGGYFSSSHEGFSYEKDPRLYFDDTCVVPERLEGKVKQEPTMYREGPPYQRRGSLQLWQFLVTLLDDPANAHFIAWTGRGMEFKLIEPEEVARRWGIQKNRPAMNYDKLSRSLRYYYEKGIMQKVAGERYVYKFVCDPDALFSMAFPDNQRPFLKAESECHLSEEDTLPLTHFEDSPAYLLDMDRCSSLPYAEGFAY
# Chain of CRX (O43186 whole entry): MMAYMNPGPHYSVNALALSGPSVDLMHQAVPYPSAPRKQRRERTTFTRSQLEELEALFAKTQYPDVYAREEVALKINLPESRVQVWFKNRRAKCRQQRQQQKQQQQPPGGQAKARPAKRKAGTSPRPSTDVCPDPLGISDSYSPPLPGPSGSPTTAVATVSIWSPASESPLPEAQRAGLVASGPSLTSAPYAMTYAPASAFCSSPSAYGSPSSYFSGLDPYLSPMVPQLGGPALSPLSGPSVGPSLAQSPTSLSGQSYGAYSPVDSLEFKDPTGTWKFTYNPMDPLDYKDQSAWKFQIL
sequence,measurement,setting,value
TTTAAT,binding signal,FEV,"1.26 fold enrichment (6-mer frequency, TF over GST control)"
same,binding signal,ETV5,"1.32 fold enrichment (6-mer frequency, TF over GST control)"
same,binding signal,HSF1,"2.06 fold enrichment (6-mer frequency, TF over GST control)"
same,binding signal,SPIC,"1.25 fold enrichment (6-mer frequency, TF over GST control)"
same,binding signal,ELF4,"1.32 fold enrichment (6-mer frequency, TF over GST control)"
same,binding signal,ELK4,"1.35 fold enrichment (6-mer frequency, TF over GST control)"
same,binding signal,ETV2,"1.06 fold enrichment (6-mer frequency, TF over GST control)"
same,binding signal,ELF3,"1.3 fold enrichment (6-mer frequency, TF over GST control)"
same,binding signal,CRX,"3.28 fold enrichment (6-mer frequency, TF over GST control)"
same,binding signal,ETV1,"1.34 fold enrichment (6-mer frequency, TF over GST control)"
same,binding signal,ERF,"1.33 fold enrichment (6-mer frequency, TF over GST control)"
same,binding signal,ETV3L,"1.37 fold enrichment (6-mer frequency, TF over GST control)"
same,binding signal,ETS2,"1.37 fold enrichment (6-mer frequency, TF over GST control)"
same,binding signal,SPDEF,"1.17 fold enrichment (6-mer frequency, TF over GST control)"
same,binding signal,ETV7,"1.46 fold enrichment (6-mer frequency, TF over GST control)"
same,binding signal,ELF5,"1.28 fold enrichment (6-mer frequency, TF over GST control)"
same,binding signal,ETV3,"1.21 fold enrichment (6-mer frequency, TF over GST control)"
same,binding signal,ETV6,"1.28 fold enrichment (6-mer frequency, TF over GST control)"
